Unmarked numbers belong to inactive results.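 Rule for the calls: active = growth AUC significantly below the DMSO wells by Dunnett test; inactive = the rest.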
What was measured:
Test in all cases: relative growth (AUC of 72 h growth curve relative to DMSO control, dAUC) (ratio); higher = more growth (less inhibition), active = hit call of the paper
Settings in all cases: 20 µM
[1] = system: Community 7
In short: (§1)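 For relative growth (dAUC), the spline-integrated area under the growth curve was divided by the mean of the DMSO controls. Results were averaged over three biological replicates. Each replicate used a 1:100 dilution, into 96-well plates holding each chemical at 20 µM (1% DMSO), of isolates from Icelandic stream sediments and Silwood Park soil or whole sediment communities that had been grown to carrying capacity in Luria–Bertani medium. Plates were shaken briefly before each hourly A600 reading over 72 h.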

[2] = system: Community 8
In short: as §1

[3] = system: Community 9
In short: as §1

[4] = system: Flavobacterium 1 (Flavobacterium glaciei)
In short: as §1

[5] = system: Flavobacterium 2 (Flavobacterium succinicans)
In short: as §1

[6] = system: Hymenobacter 1 (Hymenobacter glaciei)
In short: as §1

[7] = system: Microbacterium 1 (Microbacterium arborescens)
In short: as §1

[8] = system: Neobacillus 1 (Neobacillus soli)
In short: as §1

[9] = system: Oryzobacter 1 (Oryzobacter terrae)
In short: as §1

[10] = system: Paenibacillus 1 (Paenibacillus castaneae)
In short: as §1

[11] = system: Prolinoborus 1 (Prolinoborus fasciculus)
In short: as §1

[12] = system: Pseudomonas 1 (Pseudomonas baetica)
In short: as §1

[13] = system: Pseudomonas 2 (Pseudomonas vancouverensis)
In short: as §1

[14] = system: Pseudomonas 3 (Pseudomonas mandelii)
In short: as §1

[15] = system: Pseudomonas 4 (Pseudomonas peli)
In short: as §1

[16] = system: Pseudomonas 5 (Pseudomonas baetica)
In short: as §1

[17] = system: Pseudomonas 6 (Pseudomonas sp.)
In short: as §1

[18] = system: Rhizobium 1 (Rhizobium herbae)
In short: as §1

[19] = system: Serratia 1 (Serratia sp. 2015-2462-01)
In short: as §1

[20] = system: Sphingomonas 2 (Sphingomonas sp.)
In short: as §1

Compound	relative growth [1]	relative growth [2]	relative growth [3]	relative growth [4]	relative growth [5]	relative growth [6]	relative growth [7]	relative growth [8]	relative growth [9]	relative growth [10]	relative growth [11]	relative growth [12]	relative growth [13]	relative growth [14]	relative growth [15]	relative growth [16]	relative growth [17]	relative growth [18]	relative growth [19]	relative growth [20]
COCC(C)N(C(=O)CCl)c1c(C)csc1C (stereo not given)	0.996	1.01	1.01	0.948	1.01	0.962	1.04	0.98	0.982	0.961	0.925	1.04	0.974	1	0.962	1.07	1.15	1.04	0.939	1.01
CNC(=O)Oc1cccc(/N=C/N(C)C)c1	1.15	1.03	1.07	0.984	0.99	0.815	1.02	0.97	1.05	0.96	0.966	1.04	0.989	1.1	0.942	1.07	1.17	0.99	0.97	1.05
Cc1ccc(/N=C/N(C)/C=N/c2ccc(C)cc2C)c(C)c1	1.16	1.05	0.961	1.02	1	1.04	1.05	0.964	1.03	0.969	0.978	1.05	0.973	1.1	0.967	1.01	1.11	1.06	0.946	1.04
O=C(NC(=O)c1c(F)cccc1F)Nc1ccc(Cl)cc1	0.985	1.06	1.05	0.844	0.949	0.917	1.03	0.942	1.04	0.957	0.965	1.06	1.01	1.04	1.02	1.01	1.05	1.06	0.988	1.02
CC1(C)CON(Cc2ccccc2Cl)C1=O	1.08	1.04	1.02	1.02	0.941	0.974	1	0.965	1.13	0.973	0.954	1.01	0.981	1.06	0.975	1.06	1.13	0.983	0.94	1.15
Cc1cc(C)nc(Nc2ccccc2)n1	1.09	1.03	1.03	1.01	0.983	1.1	1.03	0.999	0.978	0.762	0.979	0.925	0.956	1.03	0.947	0.99	1.03	0.868	0.937	0.984
CC(C)N1C(=O)c2ccccc2NS1(=O)=O	1.02	0.996	1.01	1.09	1.02	1.09	0.977	1.04	1.02	0.96	1.01	1.16	1.03	1.02	0.975	1.01	1.03	1.04	0.991	1.01
CCOP(=S)(OCC)Oc1cc(C)nc(C(C)C)n1	1.1	0.976	0.912	0.913	0.909	0.975	0.969	0.943	1.09	0.922	0.91	0.877	1.01	1.04	0.919	0.98	1.12	0.904	0.958	0.988
CCC(=O)Nc1ccc(Cl)c(Cl)c1	0.951	1.06	1.03	1.02	0.965	0.981	1.02	0.962	1.02	0.968	0.951	1.04	0.975	0.984	0.928	1.01	1.02	0.817	0.906	0.927
C[N+](C)(C)CCCl	0.749	0.988	1.01	1.09	0.996	0.977	0.994	0.993	1.05	0.97	0.959	1.07	1.03	1.01	1.04	1.02	1.07	0.998	0.962	1.02
N#Cc1c[nH]cc1-c1cccc2c1OC(F)(F)O2	1.12	1.02	0.914	0.83	0.856	0.958	1.01	0.915	1.14	0.904	0.978	0.952	1	1.03	0.945	0.971	1.04	0.932	0.942	0.957
N#Cc1nn(-c2c(Cl)cc(C(F)(F)F)cc2Cl)c(N)c1[S+]([O-])C(F)(F)F (stereo not given)	0.995	1.05	1.04	0.977	1.01	1.05	1	0.993	0.998	1.02	0.897	0.913	0.948	0.94	0.987	1.01	0.962	0.971	0.96	0.983
CC(C)OC(=O)C(C(=O)OC(C)C)=C1SCCS1	1.15	1	0.964	0.993	0.947	1.09	1.02	1.01	1.12	0.965	0.947	1.16	0.995	1.04	0.947	1.03	1.09	0.897	0.96	1.1
CC(C)(C)c1ccc(CSc2cnn(C(C)(C)C)c(=O)c2Cl)cc1	1.12	1.03	0.994	0.923	1	1.01	1.08	0.915	1.04	0.971	0.998	1	1.01	1.02	1.02	1.01	1.13	1.04	1.06	0.802
O=C(Nc1ccc(F)cc1F)c1cccnc1Oc1cccc(C(F)(F)F)c1	1.04	0.97	1.11	1.09	1.03	1.05	0.997	1.06	1.03	0.937	1.03	1.09	1.01	1.05	1.01	1.06	1.13	0.66	1.02	1.16
CCCCc1c(C)nc(NCC)nc1OS(=O)(=O)N(C)C	1.04	1.05	0.969	0.978	0.904	1.06	1.02	0.963	1.09	0.906	1.04	1.06	0.978	1.02	0.97	0.981	1	1.05	0.96	0.969
Cc1cc(C2CC2)nc(Nc2ccccc2)n1	0.89	1.05	0.939	0.951	0.86	1.1	1.05	0.946	1.04	0.619 (active)	1.03	1.11	1	1.03	0.976	0.991	0.966	1.06	0.969	0.951

Compound	relative growth [1]	relative growth [2]	relative growth [3]	relative growth [4]	relative growth [5]	relative growth [6]	relative growth [7]	relative growth [8]	relative growth [9]	relative growth [10]	relative growth [11]	relative growth [12]	relative growth [13]	relative growth [14]	relative growth [15]	relative growth [16]	relative growth [17]	relative growth [18]	relative growth [19]	relative growth [20]
COP(=O)(NC(C)=O)SC (stereo not given)	0.831	0.99	1.03	1.06	0.982	1	1.01	1.01	1.04	0.959	1.03	1.07	1.02	1.08	1.02	1.02	1.14	0.999	0.992	0.94
C[C@@H]1[C@@H](c2ccc(Cl)cc2)SC(=O)N1C(=O)NC1CCCCC1	1.05	1.05	1.05	0.937	1.02	1.12	1.04	1.06	0.912	1.02	0.994	0.933	0.976	1.02	1	1.05	1.13	0.964	1	0.987
COCc1cnc(C2=NC(C)(C(C)C)C(=O)N2)c(C(=O)O)c1 (stereo not given)	1.14	0.983	0.959	0.978	1	1.02	1.02	0.961	1.05	0.966	1.08	0.958	0.98	0.992	0.974	0.972	1.01	0.972	1.03	0.982
CCOC(=O)CC(SP(=S)(OC)OC)C(=O)OCC (stereo not given)	1.04	0.99	1.14	1.02	1.02	1.02	1	1.06	1.1	1.02	1.01	1.03	1.05	1.05	1.04	0.994	1.09	0.984	1.01	1.15
CCSC(C)CC1CC(=O)C(/C(CC)=N/OC/C=C/Cl)=C(O)C1 (mixture of isomers)	1.02	1	1.12	1	0.981	0.951	1.03	1.05	1.03	0.995	0.983	1.07	0.999	1.02	1.01	1.05	1.14	0.924	0.973	1.18
O=C1c2ccccc2C(=O)N1SC(Cl)(Cl)Cl	0.943	0.913	1.01	1.05	0.983	1.11	1.02	1.07	0.988	1.02	1.04	1.05	0.992	1.01	1.01	1.06	1.16	1.01	0.947	0.999
CC1COC(Cn2cncn2)(c2ccc(Oc3ccc(Cl)cc3)cc2Cl)O1 (stereo not given)	1.02	1.01	1.21	0.367 (active)	0.988	0.956	0.936	1.08	1.16	0.872	1.04	1.06	0.99	1.06	1.01	1.03	1.08	0.952	1.01	1.06
CNC(=O)Oc1cccc2ccccc12	0.845	1.06	0.967	1.09	1.01	1.03	1.02	1.04	0.972	1	1	0.973	1.04	0.996	1.01	1.04	1.12	0.906	0.932	0.986
CCOCn1c(-c2ccc(Cl)cc2)c(C#N)c(Br)c1C(F)(F)F	1.06	1.05	1.03	1.03	0.988	0.993	0.996	0.979	1	0.978	1.01	1.05	1	1.04	1.02	0.998	1.11	1.07	1.01	0.848
CNC(=O)c1cc(C#N)cc(C)c1NC(=O)c1cc(Br)nn1-c1ncccc1Cl	1.05	0.986	1.02	1.02	0.975	0.978	0.993	0.957	1.06	0.915	0.944	0.962	0.986	1.01	0.976	1.06	1.06	0.961	0.982	1.05
COC(=O)N(OC)c1ccccc1COc1ccn(-c2ccc(Cl)cc2)n1	1.11	1.04	1.09	0.969	0.979	1.08	0.98	1.03	1.17	0.944	1.01	1.13	1.04	1.03	1	1.02	1.15	0.863	0.984	1.05
CC1=NNC(=O)N(/N=C/c2cccnc2)C1	0.897	0.918	1.2	1.04	1.05	1.12	1	1.16	1.01	1.06	1.05	0.636	1.03	0.986	0.986	0.971	0.931	1.03	0.937	1.03
CNC(=O)c1cc(Cl)cc(C)c1NC(=O)c1cc(Br)nn1-c1ncccc1Cl	1.02	1.04	1.09	1	1.03	1.13	0.975	1.04	0.99	1.09	0.997	0.975	0.996	0.958	1.01	0.958	0.922	0.944	1.04	1.06
CSc1nnc(C(C)(C)C)c(=O)n1N	1	1.04	1.05	1.03	1.02	1.04	1	1.02	1.03	1.02	0.951	0.717	0.997	0.984	1.01	0.998	0.948	0.958	0.995	0.779
CS(=O)(=O)c1ccc(C(=O)C2C(=O)CCCC2=O)c([N+](=O)[O-])c1	0.957	1.06	1.04	1.07	1.04	1.07	1.04	1.04	1.01	1.03	0.983	1.06	1.02	1.03	1.05	0.998	0.96	1.15	1	1.1
O=C(Nc1ccccc1-c1ccc(Cl)cc1)c1cccnc1Cl	1	1.03	0.999	1.04	1	1.11	1.01	1.06	0.99	1.02	0.978	0.948	0.972	1	0.986	0.998	0.959	0.665	0.971	0.958

Reference: the supplement of paper PMC12067926
